From PubChem BioAssay (EPA / NIEHS) come the findings set out here.

The structures appear in SMILES notation. Values joined by “and” are separate entries in the source; they are usually repeats but may differ in a detail not shown here. Equal values may be shown once. Active and inactive are the calls of the source. How the source made its calls: active means hit-call score of the fitted dose curve at least 0.9, where 1 is the maximum; inactive means score below 0.9.

Read-out in this assay: CD69, CD69 (gene 969)
Description: BSK_LPS_CD69: BioMAP Diversity Plus: LPS Assay for CD69 Biomarker Activity (AID 2284303). To be noted: primary human HUVEC with PBMC. The essentials:
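Human umbilical vein endothelial cells co-cultured with PBMC under LPS stimulation, chemical exposure 24 h; cell-surface CD69 measured by ELISA and fitted in the positive direction versus DMSO.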
For the molecule `O=C(O)C(F)(OC(F)(F)C(F)(OC(F)(F)C(F)(F)C(F)(F)F)C(F)(F)F)C(F)(F)F` (centres undefined), the result was inactive.
For the molecule `FC(F)(F)C(F)(F)C(F)(F)C(F)(F)C(F)(F)CCI`, the result was inactive.
For the molecule `O=C(O)C(F)(OC(F)(F)C(F)(OC(F)(F)C(F)(OC(F)(F)C(F)(F)C(F)(F)F)C(F)(F)F)C(F)(F)F)C(F)(F)F` (centres undefined), the result was inactive.
On the same count and under the same terms, in the case of `FC(F)(I)C(F)(F)C(F)(F)C(F)(F)I` it was “inactive”.
Still for that read-out and setting: in the case of `FC(F)(Br)C(F)(F)C(F)(F)C(F)(F)C(F)(F)C(F)(F)Br` it was “inactive”; in that of `COC(=O)CCC(F)(F)C(F)(F)C(F)(F)C(F)(F)F`, “inactive”.
The same measure, in the same setting: in the case of `C=C(C)C(=O)OCCC(F)(F)C(F)(F)C(F)(F)C(F)(F)C(F)(C(F)(F)F)C(F)(F)F` it was “inactive”; in that of `O=S(=O)(OCCOC(F)(F)F)C(F)(F)F`, “inactive”.
Take `C=CC(=O)OCC(F)(F)C(F)(F)C(F)(F)C(F)(F)C(F)(F)C(F)(F)C(F)(F)F`: the outcome was inactive.
On the same count and under the same terms, the entry for `FC(F)(F)C(F)(F)C(F)(F)N(C(F)(F)C(F)(F)C(F)(F)F)C(F)(F)C(F)(F)C(F)(F)F` is “inactive”; for `FC(F)(F)C(F)(F)C(F)(F)C(F)(F)C(F)(F)C(F)(F)CCS` it is “inactive”; for `C=C(C)C(=O)OCC(F)(F)C(F)(F)C(F)(F)C(F)(F)C(F)(F)C(F)(F)C(F)(F)F` it is “inactive”.
Still for that read-out and setting: the entry for `O=C(O)C=C(C(F)(F)F)C(F)(F)F` is “inactive”; for `FC(F)(F)C(F)(F)C(F)(F)C(F)(F)C(F)(F)C(F)(F)C(F)(F)Br` it is “inactive”; for `FC(F)(F)C(F)(F)C(F)(F)C(F)(F)C(F)(F)C(F)(F)C(F)(F)I` it is “inactive”.
Still for that read-out and setting: the entry for `OCC(F)(F)C(F)(F)C(F)(F)C(F)(F)C(F)(F)C(F)(F)F` is “inactive”; for `CC(C)(C)C(=O)CC(=O)C(F)(F)C(F)(F)C(F)(F)F` it is “inactive”.
Consider `O=C(O)C(F)(F)C(F)(F)F`, for which the outcome was inactive.
The term AC50 denotes the concentration giving half of the maximal activity seen. Consider `CCCCCCOC(=O)c1ccccc1O`, for which the AC50 was 39.4 µM (active) and 46.4 µM (active).
As for `O=C(O)C(F)(F)C(F)(F)C(F)F`, the outcome was inactive.
Same read-out and setting: in the case of `CCCCCCCCC(F)(F)C(F)(F)C(F)(F)C(F)(F)C(F)(F)C(F)(F)F` it was “inactive”; in that of `O=S(=O)(OCC(F)F)C(F)(F)F`, “inactive”; in that of `O=C(O)C(F)(F)C(F)(F)C(F)(F)C(F)(F)C(F)(F)C(F)(F)C(F)(F)C(F)(F)C(F)(F)C(F)(F)C(F)(F)C(F)(F)F`, “inactive”.
On the same count and under the same terms, in the case of `O=C(O)C(F)(F)C(F)(F)C(F)(F)C(F)(F)C(F)(F)C(F)(F)C(F)(F)C(F)(F)C(F)(F)C(F)(F)C(F)(F)C(F)(F)C(F)(F)F` it was “inactive”; in that of `FC1CC(F)(F)C(F)(F)C1(F)F` (centres undefined), “inactive”.
Still for that read-out and setting: the entry for `OCCCC(F)(F)C(F)(F)C(F)(F)F` is “inactive”.
With `OCC(F)(F)C(F)(F)C(F)(F)C(F)(F)C(F)(F)C(F)F`, the outcome was inactive.
On the same count and under the same terms, in the case of `O=C(O)C(F)(F)C(F)(F)C(F)(F)C(F)(F)F` it was “inactive”.
For the molecule `C=CC(F)(F)C(F)(F)C(F)(F)C(F)(F)C(F)(F)C(F)(F)C(F)(F)C(F)(F)C=C`, the result was inactive.
